Assay outcomes: PubChem, National Center for Advancing Translational Sciences (NCATS)
MARV entry inh = Marburg virus entry inhibition; Marburg virus pseudotyped entry inhibition, cell reporter; Potency, µM (series often up to 37.8 µM), for inactives: at the highest dose activity change, negative = inhibition, most hits filed as inhibitors; 300,000 compounds, 1.8% hits; AID 540276; calls by dose curve; tested in HEK293 cells; also: potency is read from the fitted curve at half-maximal effect
FMDV antiviral = foot and mouth disease virus antiviral activity. 410,000 compounds, 1.2% hits. AID 1159524. FMDV antiviral cell-based qHTS. Potency, µM (titrated, usually from 57.9 µM), without a hit: at the highest dose activity change, negative = inhibition, actives largely listed as inhibitors; calls by dose curve; tested in HEK293T cells; also: read-out not given here; potency is read from the fitted curve at half-maximal effect; nearly all actives have a fitted effect of over 45% in size
HCMV inh = human cytomegalovirus inhibition; HFF cells, HCMV-luciferase reporter, 72 h; stronger effect = lower value; activity change, negative = inhibition, % at 57.5 µM; 410,000 compounds, 4.5% hits; AID 1259415; in the data active = activity change below about -60%; inconclusive = no clear call, values can overlap the other calls; inactive = above about -39%
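Two-dose cell screen: HFF monolayers treated with compounds and infected with luciferase-expressing HCMV at 1 PFU/cell, 72 h at 37C, then lysed for luciferase measurement.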
LASV entry inh = blocks Lassa virus binding to or entry into cells | Potency, µM (series often up to 37.9 µM), without a hit: at the highest dose activity change, negative = inhibition, most hits filed as inhibitors | 300,000 compounds, 1.2% hits | Lassa virus pseudotype entry inhibition, cell reporter; calls by dose curve; tested in HEK293 cells; also: potency is read from the fitted curve at half-maximal effect; nearly all actives have a fitted effect of over 50% in size
Numbers without * were called inactive; ? = inconclusive; · = no result shown; + = active, no number; ! = a repeat was not active; [ ] = another dose, or the depositor's remark. Rows were chosen to be rich in hits. Some 6.2% of all compounds tested hit in one or more screens of this group. % is scaled to controls: 0 for no effect and ±100 for the full control effect.

SMILES	MARV entry inh	FMDV antiviral	HCMV inh	LASV entry inh
CN1CCN(CCCNC(=O)c2ccc(/C=C3/Sc4ccccc4N(Cc4cccc(Cl)c4)C3=O)cc2)CC1	·	-15.2%	?	·
O=C(CNC(=O)c1cccs1)c1ccc(F)cc1	?	-26.4%	-75.2*	-21.6%
N#CCCN1CCC(N)=NC1=NC#N	·	·	61.4	·
O=C(c1ccco1)N(CCC(c1ccccc1)c1ccco1)Cc1ccc(F)cc1 (stereo not given)	?	?	20.2	23.1µM*
CCc1ccc(C(=O)c2cn(CC(=O)Nc3ccc4c(c3)OCO4)c3ccc(CC)cc3c2=O)cc1	7.7%[46.1 µM]	0.0%	-88.2*	3.5%[46.1 µM]
CN(C)S(=O)(=O)c1cccc(C(=O)NC2CCCc3ccccc32)c1 (stereo not given)	1.0%	53.0%	74.2	19.1%
COc1ccc(/C(C)=N/NC(=O)c2nnn(-c3nonc3N)c2CN(C)c2ccccc2)cc1	·	-9.6%	?	·
COc1ccc(C2CC(=O)c3c(C)nc(N4CCN(Cc5ccccc5)CC4)nc3C2)cc1OC (stereo not given)	18.3µM*	11.2µM*	-97.7*	8.2µM*
CCOC(=O)C1=CCN(S(=O)(=O)c2ccc(Cl)cc2)C1c1ccc(Br)cc1 (stereo not given)	·	·	-31.5	·
CC#CCN1C(=O)N(C)C(c2ccccc2)C(C(=O)OC)=C1C (stereo not given)	-3.5%[14.2 µM]	·	·	·
CCCCn1c(=N)n(CCOc2ccc(C)cc2)c2ccccc21	?	?	-37.1	?
COc1cccc(-c2csc(N3CCN(C(=O)Nc4ccccc4Cl)CC3)n2)c1	·	5.3%	-18.9	·
CCn1nc(C)cc1C(=O)Sc1cccc(Br)c1	8.3%[46.1 µM]	?	-106.5*	-26.0%
Cc1nn2c(C)c(C(=O)N3CCN(c4ccccc4)CC3)cnc2c1-c1ccccc1	·	-23.3%	-11.3	23.5%[46.1 µM]
Cn1ncc(Cl)c1C(=O)Nc1ccncc1	-0.2%	3.6%	-3.0	-1.0%
CCOc1cccc(NC(=O)C2CC(=O)N(CC)C(=Nc3ccc(F)cc3)S2)c1 (stereo not given)	?	-29.5%	-1.2	-20.9%[46.1 µM]
CCC12C=C(C=Cc3ccccc3)C(CC)(C1)C(c1ccccc1)CC2=O (stereo not given)	13.1%[14.2 µM]	·	·	·
Cc1c(N=C2NC(=O)/C(=C/c3ccc(O)cc3)S2)c(=O)n(-c2ccccc2)n1C	?	-29.7%	?	?
COc1ccc(C(=O)N[C@H](C(=O)Nc2cccc(S(=O)(=O)N3CCOCC3)c2)C(C)C)cc1	·	-13.8%	21.8	·
CCOC(=O)c1c(NC(=O)CSc2cn(CCNC(=O)c3ccccc3OC)c3ccccc23)sc2c1CCC2	12.6µM*	-19.8%	-6.1	?
c1ccc2c(CNC3CCCCCC3)c[nH]c2c1	13µM*	?	10.5	-2.0%
COc1cccc(NC(=O)CCN2CCN(c3ccccc3)CC2)c1	5.8%[46.1 µM]	-25.6%	-75.4*	?
COC(=O)[C@@H]1[C@@H](c2ccccc2)NC(=O)N(CCc2cc(OC)c(OC)c(OC)c2)[C@@H]1C	-31.0%[14.2 µM]	·	·	·
CCOc1ccc2nc(N3C(=O)/C(=C/c4ccccc4)NC3=S)sc2c1	?	26.7%	66.6	12.6µM*
CC(=O)c1ccc(NC(=O)Cn2c3ncccc3c(=O)n2-c2ccc(C)cc2)cc1	8.6%[46.1 µM]	-5.5%	-19.2	6.0%[46.1 µM]
SMILES	MARV entry inh	FMDV antiviral	HCMV inh	LASV entry inh
COc1ccc(NC(=O)C2CCN(c3cnccn3)CC2)cc1Cl	?	-9.3%	-60.2*!	-9.9%[46.1 µM]
CN(C)c1nc2cc(Cl)ccc2cc1CN(Cc1ccc2c(c1)OCO2)C(=O)c1ccoc1	·	5.7%	·	·
Cc1ccc(C2(CCNCc3ccc(N(C)C)cc3)CCOC(C(C)C)C2)cc1 (stereo not given)	?	-24.7%	-39.5	?
CCOc1cc(/C=C/c2cc(C(F)(F)F)[nH]c(=O)n2)ccc1O	?	?	-98.4*	?
COc1ccc(Cl)cc1C(=O)Nc1ccc(S(N)(=O)=O)cc1	9.2%[46.1 µM]	-13.4%	?	-9.0%
COc1ccc(Cn2ccc3nc(C)c(C(=O)NCc4ccc(F)cc4)cc3c2=O)cc1	·	-17.2%	-77.4*	?
COc1ccc(-n2c(=O)c3sc4ccccc4c3n(CC(=O)NCc3ccccc3)c2=O)cc1	-1.5%[46.1 µM]	-14.6%	-105.0*	-5.3%[46.1 µM]
COc1ccc(/C=C/C(=O)c2ccc(OC)cc2OC)cc1	·	52.1%	-30.2	·
Cc1cc(C(=O)N/N=C/c2cc(Br)cc(Br)c2OC(=O)c2cccc(F)c2)n[nH]1	18.3µM*	-23.5%	-96.0*	11.6µM*
Cc1cn2c(=O)cc(COc3ccccc3NC(=O)c3ccc(Cl)cc3)nc2s1	-7.9%[46.1 µM]	-6.2%	2.2	3.9%[46.1 µM]
C/C(=N\NC(=O)c1ccc(N/N=C(\C)c2ccncc2)cc1)c1ccncc1	1µM*	-10.2%	-39.3	-2.6%[46.1 µM]
Cc1ccccc1-n1nc(C)c2cc(C(=O)N3CCN(S(=O)(=O)c4ccc(F)cc4)CC3)sc21	20.6µM*!	?	-22.1	?
